Test results as given in the supplement of paper PMC11732987, “Enantioselective OTUD7B fragment discovery through chemoproteomics screening and high-throughput optimisation” (Communications Chemistry, 2025).

How the values were obtained:
Experiment in all cases: log2 ratio of Biotin-Ahx-Ub-VS probe labelling (fragment/DMSO); higher = less target engagement (more negative = stronger competition), active = hit call of the paper (q ≤ 0.05, log2 ratio ≤ -1)
Conditions in all cases: compound concentration: 200 uM; treatment time: 3 h
[1] = target: T1, OTUD6B (UniProt Q8N6M0)
T1 sequence (whole entry): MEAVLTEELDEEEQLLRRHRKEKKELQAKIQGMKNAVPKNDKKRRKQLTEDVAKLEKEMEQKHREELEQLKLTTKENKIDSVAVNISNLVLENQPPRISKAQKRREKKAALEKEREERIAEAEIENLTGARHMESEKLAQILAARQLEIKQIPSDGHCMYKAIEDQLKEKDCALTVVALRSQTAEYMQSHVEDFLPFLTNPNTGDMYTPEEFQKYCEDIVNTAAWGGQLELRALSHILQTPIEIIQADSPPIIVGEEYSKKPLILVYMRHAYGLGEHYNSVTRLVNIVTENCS
Summary of the method: (§1)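 Fragment (200 µM) or vehicle was incubated for 3 h with triplicate HEK293T lysate samples of 495 µg, which were then treated with Biotin-Ahx-Ub-VS at 0.5 µM final for 1 h. Labelled DUBs were enriched on NeutrAvidin, digested with LysC and trypsin, and analysed by diaPASEF LC-MS/MS. Values are average log2 fragment/vehicle ratios from an unpaired t-test on global-median-normalised Spectronaut label-free quantities, using proteins with ≥2 unique peptides.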

[2] = target: T2, OTUD7B (UniProt Q6GQQ9)
T2 sequence (whole entry): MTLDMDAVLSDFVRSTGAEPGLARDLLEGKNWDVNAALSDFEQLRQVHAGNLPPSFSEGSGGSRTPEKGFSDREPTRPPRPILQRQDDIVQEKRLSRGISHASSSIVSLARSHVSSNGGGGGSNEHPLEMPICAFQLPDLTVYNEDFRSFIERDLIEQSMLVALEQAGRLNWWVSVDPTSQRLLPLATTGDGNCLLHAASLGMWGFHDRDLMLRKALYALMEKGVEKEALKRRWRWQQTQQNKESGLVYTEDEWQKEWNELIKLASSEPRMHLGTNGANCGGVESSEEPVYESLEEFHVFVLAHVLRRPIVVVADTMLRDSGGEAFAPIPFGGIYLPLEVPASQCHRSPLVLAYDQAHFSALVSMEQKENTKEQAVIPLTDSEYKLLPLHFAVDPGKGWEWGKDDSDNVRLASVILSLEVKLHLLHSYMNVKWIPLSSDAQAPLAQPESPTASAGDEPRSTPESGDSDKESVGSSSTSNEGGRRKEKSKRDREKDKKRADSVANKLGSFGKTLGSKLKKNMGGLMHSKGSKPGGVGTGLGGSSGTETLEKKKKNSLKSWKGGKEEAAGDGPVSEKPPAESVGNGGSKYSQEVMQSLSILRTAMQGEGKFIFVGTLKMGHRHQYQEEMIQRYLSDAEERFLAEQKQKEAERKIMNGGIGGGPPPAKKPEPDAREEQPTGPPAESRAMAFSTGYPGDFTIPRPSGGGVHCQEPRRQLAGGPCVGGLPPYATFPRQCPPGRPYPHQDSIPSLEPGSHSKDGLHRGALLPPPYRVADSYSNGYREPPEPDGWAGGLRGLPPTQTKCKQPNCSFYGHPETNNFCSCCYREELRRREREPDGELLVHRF
Summary of the method: as §1

[3] = target: PRPF8 (UniProt Q6P2Q9)
Summary of the method: as §1

[4] = target: T3, PSMD7 (UniProt P51665)
T3 sequence (whole entry): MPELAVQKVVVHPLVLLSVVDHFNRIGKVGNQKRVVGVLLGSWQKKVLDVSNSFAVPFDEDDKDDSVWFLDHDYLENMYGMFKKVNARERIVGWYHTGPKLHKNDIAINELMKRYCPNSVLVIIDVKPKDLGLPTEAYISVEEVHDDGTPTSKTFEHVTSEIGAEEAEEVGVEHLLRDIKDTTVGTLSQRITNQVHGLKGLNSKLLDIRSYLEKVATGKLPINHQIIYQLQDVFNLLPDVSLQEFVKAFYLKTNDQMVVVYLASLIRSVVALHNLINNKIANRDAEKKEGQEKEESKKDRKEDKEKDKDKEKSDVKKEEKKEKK
Summary of the method: as §1

[5] = target: UCHL1 (UniProt P09936)
Summary of the method: as §1

[6] = target: T4, UCHL3 (UniProt P15374)
T4 sequence (whole entry): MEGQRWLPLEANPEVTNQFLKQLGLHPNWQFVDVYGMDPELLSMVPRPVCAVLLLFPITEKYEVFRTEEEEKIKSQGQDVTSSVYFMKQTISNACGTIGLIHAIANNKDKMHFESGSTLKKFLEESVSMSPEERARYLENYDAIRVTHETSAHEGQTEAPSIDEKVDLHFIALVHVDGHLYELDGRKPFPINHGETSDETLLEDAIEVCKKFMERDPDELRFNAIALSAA
Summary of the method: as §1

[7] = target: T5, UCHL5 (UniProt Q9Y5K5)
T5 sequence (whole entry): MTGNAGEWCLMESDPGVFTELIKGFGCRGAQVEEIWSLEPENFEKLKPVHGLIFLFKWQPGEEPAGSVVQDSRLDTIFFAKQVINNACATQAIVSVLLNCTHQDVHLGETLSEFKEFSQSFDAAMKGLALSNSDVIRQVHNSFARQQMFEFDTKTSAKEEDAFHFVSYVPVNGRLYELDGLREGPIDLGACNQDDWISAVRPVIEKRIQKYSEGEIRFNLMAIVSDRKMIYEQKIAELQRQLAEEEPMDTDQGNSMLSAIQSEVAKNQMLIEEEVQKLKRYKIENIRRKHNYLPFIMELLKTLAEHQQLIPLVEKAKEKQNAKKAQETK
Summary of the method: as §1

[8] = target: USP10 (UniProt Q14694)
Summary of the method: as §1

[9] = target: T6, USP15 (UniProt Q9Y4E8)
T6 sequence (whole entry): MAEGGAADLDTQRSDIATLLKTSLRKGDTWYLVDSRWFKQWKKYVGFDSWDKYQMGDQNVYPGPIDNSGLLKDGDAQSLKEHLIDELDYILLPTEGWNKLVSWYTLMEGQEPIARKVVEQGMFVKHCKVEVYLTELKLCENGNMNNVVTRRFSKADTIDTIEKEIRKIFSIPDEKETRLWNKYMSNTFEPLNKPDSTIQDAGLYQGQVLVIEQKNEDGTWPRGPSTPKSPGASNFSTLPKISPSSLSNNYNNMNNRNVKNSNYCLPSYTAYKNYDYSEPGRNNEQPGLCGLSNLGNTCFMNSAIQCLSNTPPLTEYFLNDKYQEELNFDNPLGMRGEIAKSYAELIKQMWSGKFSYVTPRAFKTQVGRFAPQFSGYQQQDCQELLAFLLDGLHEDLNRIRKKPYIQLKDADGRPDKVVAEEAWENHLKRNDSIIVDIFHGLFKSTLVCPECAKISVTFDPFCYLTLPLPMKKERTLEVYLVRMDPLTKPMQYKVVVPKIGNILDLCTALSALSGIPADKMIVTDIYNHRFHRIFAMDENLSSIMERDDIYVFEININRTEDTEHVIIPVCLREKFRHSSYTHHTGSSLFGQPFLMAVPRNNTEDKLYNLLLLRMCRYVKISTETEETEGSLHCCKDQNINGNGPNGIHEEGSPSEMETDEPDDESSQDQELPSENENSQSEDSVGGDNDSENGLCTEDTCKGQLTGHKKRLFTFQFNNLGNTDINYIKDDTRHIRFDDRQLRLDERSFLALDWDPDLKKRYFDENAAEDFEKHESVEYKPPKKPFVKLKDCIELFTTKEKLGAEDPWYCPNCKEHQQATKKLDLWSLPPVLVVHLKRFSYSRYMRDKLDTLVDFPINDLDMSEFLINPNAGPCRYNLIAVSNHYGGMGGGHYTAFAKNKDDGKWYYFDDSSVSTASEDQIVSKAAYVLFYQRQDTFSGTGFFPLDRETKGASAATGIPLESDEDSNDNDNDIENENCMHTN
Summary of the method: as §1

[10] = target: USP16 (UniProt Q9Y5T5)
Summary of the method: as §1

Measured: log2 ratio of Biotin-Ahx-Ub-VS probe labelling

Sequence of USP10 (Q14694 whole entry): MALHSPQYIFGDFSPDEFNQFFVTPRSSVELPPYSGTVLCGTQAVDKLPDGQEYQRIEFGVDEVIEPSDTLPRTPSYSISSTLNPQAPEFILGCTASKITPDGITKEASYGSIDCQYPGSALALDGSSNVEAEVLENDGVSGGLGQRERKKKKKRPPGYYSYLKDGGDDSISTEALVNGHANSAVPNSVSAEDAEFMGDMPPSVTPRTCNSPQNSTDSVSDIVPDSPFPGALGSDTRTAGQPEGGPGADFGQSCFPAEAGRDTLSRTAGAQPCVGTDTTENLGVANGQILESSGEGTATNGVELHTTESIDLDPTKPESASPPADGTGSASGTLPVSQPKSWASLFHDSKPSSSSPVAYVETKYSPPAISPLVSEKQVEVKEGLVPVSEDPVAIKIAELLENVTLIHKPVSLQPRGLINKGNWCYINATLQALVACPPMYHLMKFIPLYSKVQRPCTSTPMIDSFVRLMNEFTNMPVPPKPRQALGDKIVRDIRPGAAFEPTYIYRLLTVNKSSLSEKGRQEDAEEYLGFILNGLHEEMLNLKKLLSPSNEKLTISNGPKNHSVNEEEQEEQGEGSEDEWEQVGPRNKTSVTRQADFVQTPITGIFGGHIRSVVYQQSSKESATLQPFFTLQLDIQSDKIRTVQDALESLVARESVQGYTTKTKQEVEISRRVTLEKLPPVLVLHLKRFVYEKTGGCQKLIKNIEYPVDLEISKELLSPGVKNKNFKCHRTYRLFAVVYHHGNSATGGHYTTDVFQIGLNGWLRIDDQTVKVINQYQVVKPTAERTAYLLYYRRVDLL
Sequence of UCHL1 (P09936 whole entry, looked up): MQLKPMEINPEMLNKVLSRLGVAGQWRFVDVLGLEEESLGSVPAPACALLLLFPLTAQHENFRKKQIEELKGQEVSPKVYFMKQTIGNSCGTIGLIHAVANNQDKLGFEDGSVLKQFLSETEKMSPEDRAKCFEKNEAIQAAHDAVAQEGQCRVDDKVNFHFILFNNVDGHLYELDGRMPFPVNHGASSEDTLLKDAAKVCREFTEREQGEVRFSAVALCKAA
Sequence of USP16 (Q9Y5T5 whole entry, looked up): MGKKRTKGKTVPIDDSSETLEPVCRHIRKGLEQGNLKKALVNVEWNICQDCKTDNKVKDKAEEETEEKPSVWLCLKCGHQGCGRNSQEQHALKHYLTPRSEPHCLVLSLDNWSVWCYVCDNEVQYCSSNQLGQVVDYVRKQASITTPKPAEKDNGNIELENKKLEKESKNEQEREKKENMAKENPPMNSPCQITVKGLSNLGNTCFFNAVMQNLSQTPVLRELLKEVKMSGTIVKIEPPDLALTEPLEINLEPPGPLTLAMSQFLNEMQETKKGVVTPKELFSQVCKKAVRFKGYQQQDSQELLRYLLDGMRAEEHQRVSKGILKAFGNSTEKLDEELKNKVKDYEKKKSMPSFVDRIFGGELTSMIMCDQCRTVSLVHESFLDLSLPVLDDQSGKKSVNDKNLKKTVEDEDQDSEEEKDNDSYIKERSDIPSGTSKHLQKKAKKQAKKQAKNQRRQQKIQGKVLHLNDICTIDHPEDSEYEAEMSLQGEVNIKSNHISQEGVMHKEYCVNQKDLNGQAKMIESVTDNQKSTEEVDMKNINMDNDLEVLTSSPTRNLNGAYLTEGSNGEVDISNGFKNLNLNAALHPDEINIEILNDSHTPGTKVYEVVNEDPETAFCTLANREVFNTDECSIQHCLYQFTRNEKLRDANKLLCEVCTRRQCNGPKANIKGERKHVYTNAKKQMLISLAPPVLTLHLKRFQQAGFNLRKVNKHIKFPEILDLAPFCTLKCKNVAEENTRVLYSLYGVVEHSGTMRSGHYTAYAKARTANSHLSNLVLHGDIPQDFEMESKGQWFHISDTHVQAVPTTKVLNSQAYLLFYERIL

N#Cc1ccc(CNC(=O)CCl)cc1
inactive: [1] 0.025 | [2] -0.865 | [3] -0.187 | [4] -0.28 | [6] 0.183 | [7] -0.131 | [8] -0.0787 | [9] -0.145 | [10] 0.29
active: [5] -1.19
